High-throughput results as filed in PubChem.
Rows were chosen to be rich in hits. Some 1.7% of all compounds tested hit in one or more screens of this group.
TRHR PAM = qHTS for Small Molecule Agonists and Allosteric Enhancers of Human TRH Receptor: Primary Screen for Enhancers. Thyrotropin-releasing hormone receptor (Homo sapiens), P34981. TRHR cells, fluo-8 calcium fluorescence, EC20 TRH enhancement. enhancement, % at 2 µM. 360,000 compounds, 0.66% hits. AID 493056, 2011; in the data active means enhancement above about 30%; further: 0% is about no effect
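TRHR-expressing cells loaded with fluo-8 calcium dye were read kinetically (ex 480/em 530) during compound addition, then stimulated with an EC20 of TRH (10 nM final). Enhancement of the Gq-mediated intracellular calcium response was scored.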
KCNH2 3.1 inh = qHTS for Inhibitors of KCHN2 3.1: Mutant qHTS. U2OS KCNH2 3.1, thallium flux FluxOr; hits give low values. activity change, % (tested at about 1.8 µM). 340,000 compounds, 0.95% hits;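 active means maximum activity change below -70%; inconclusive means maximum activity change from -70% to -50%; inactive means maximum activity change above -50%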;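 further: thallium influx rate constant from kinetic fluorescence after stimulation buffer; on the % scale 0 is the no-effect control and ±100 the full control effect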
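Thallium flux via FluxOr fluorescence (Red40 quencher, 45 min loading) in U2OS cells virally expressing the KCNH2 3.1 isoform (1.77 x 10^8 /mL virus, overnight at 37 C). Rate constants from 2-min kinetic reads post-stimulation, normalised to positive and negative controls.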
hERG WT inh = qHTS for Inhibitors of KCHN2 3.1: Wildtype qHTS; U2OS, BacMam KCNH2, thallium flux FluxOr; hits give low values; activity change, % at 1.84 µM; 340,000 compounds, 0.37% hits; AID 720551, 2013;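 active means maximum activity change below -70%; inconclusive means maximum activity change between -70% and -50%; inactive means maximum activity change above -50%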; further: on the % scale 0 is the no-effect control and ±100 the full control effect
Target sequence (Q12809 whole entry, looked up): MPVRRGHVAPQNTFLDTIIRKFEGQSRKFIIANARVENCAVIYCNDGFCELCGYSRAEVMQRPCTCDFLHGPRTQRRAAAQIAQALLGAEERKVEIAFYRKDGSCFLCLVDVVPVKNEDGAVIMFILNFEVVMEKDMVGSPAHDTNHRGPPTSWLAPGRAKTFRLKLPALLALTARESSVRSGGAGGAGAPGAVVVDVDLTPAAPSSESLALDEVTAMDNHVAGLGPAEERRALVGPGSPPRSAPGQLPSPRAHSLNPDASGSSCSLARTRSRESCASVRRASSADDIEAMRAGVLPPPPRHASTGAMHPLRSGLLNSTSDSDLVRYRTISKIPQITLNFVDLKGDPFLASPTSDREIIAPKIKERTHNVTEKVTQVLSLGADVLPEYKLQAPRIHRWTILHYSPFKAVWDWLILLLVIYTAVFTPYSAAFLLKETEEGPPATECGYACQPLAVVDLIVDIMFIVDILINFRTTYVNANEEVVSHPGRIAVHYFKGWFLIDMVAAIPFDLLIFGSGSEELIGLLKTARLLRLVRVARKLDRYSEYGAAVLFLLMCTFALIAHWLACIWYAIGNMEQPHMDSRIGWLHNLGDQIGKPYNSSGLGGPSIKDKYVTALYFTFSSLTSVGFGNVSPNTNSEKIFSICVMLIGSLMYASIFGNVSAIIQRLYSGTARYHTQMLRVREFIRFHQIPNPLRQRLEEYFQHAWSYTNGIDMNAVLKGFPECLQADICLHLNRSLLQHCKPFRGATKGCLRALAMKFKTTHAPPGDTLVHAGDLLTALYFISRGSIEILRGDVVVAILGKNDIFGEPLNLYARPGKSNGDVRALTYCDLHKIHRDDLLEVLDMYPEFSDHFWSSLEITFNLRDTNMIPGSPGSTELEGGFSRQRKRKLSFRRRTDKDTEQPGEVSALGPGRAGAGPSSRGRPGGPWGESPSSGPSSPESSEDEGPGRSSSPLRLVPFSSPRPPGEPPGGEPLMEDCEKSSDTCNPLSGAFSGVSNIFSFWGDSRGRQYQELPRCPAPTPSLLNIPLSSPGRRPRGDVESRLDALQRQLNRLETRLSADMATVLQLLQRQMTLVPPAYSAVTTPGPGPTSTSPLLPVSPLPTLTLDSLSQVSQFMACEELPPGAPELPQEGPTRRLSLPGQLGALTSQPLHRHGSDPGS
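U2OS cells transduced with wild-type KCNH2 virus are loaded with FluxOr dye for 45 min, and thallium flux is measured in kinetic reads before and after stimulation buffer. Rate constants are normalized to DMSO controls.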
TRPML1 agonist = qHTS for Agonists of the Human Mucolipin Transient Receptor Potential 1 (TRPML1); activation, % (concentration not given with the values); Mucolipin-1 (Homo sapiens), Q9GZU1; TRPML1-expressing cells, Ca2+ dye fluorescence, FDSS; 410,000 compounds, 0.12% hits; in the data active means activation above about 50%; inconclusive means mostly about 30% to 49%; further: 0% is about no effect
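Cells: TRPML1-DL, 1X Tet inducer, ~16 h at 37 degrees C/5% CO2. Dye: ABD Ca8 no-wash + quencher, 45-90 min RT. Read: 10 s baseline, compound add, 110 s agonist phase; 54-4 EC80 (4uM final), 110 s antagonist phase.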
TRPML1 blocker = qHTS for Inhibitors of the Human Mucolipin Transient Receptor Potential 1 (TRPML1) | activity change, negative = inhibition, % (no concentration beside the values) | 390,000 compounds, 0.02% hits | Mucolipin-1 (Homo sapiens), Q9GZU1 | TRPML1-inducible cells, Ca2+ dye fluorescence, FDSS; hits give low values; inhibition of EC80 agonist-evoked calcium signal; in the data active means activity change below about -50%; inconclusive means between about -30% and that limit;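 further: stimulus is agonist 54-4 at its EC80 concentration; on the % scale 0 is the no-effect control and ±100 the full control effect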
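TRPML1-DL cells, Tet-induced overnight (~16 h, 37 °C) at 1,500 cells/well, were loaded with Ca8 no-wash dye plus quencher for 45-90 min at room temperature. Compounds were pinned during FDSS kinetic reading; agonist 54-4 at EC80 (4 uM final) then added.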
TRHR agonist = qHTS for Small Molecule Agonists and Allosteric Enhancers of Human TRH Receptor: Primary Screen for Agonists; TRHR cells, calcium flux fluo-8, FDSS agonist mode; activation, % at 2 µM; 360,000 compounds, 0.18% hits; AID 493084, 2011; in the data active means activation above about 30%; further: 0% is about no effect
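Read-out: compound-evoked intracellular calcium rise in TRHR cells, fluo-8 dye, kinetic FDSS fluorescence at 1 s/cycle following a 10-cycle baseline. Cells cultured overnight before dye loading (30 min–1.5 h, RT).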
* hit, by the source's call; ? = inconclusive; nt = no result given.

SMILES | TRHR PAM | KCNH2 3.1 inh | hERG WT inh | TRPML1 agonist | TRPML1 blocker | TRHR agonist
CCOC(=O)/C(C#N)=C/N=c1ccc(C)cn1C | 2 | 9 | -2 | 0 | -8 | 0
COc1cccc(-c2cccc(NC(=O)C3CCN(Cc4cccc(C)n4)CC3)c2)c1 | 14 | -12 | 9 | 0 | -3 | 0
Cc1cccc(CSCC(=O)N2CCN(S(=O)(=O)c3ccccc3C#N)CC2)c1 | nt | 8 | -238* | -1 | 0 | nt
FC(F)(F)c1cc(C(F)(F)F)c2ccc(N3CCOCC3)nc2n1 | 9 | 9 | 9 | 1 | 13 | -1
N#Cc1cc(C(=O)c2ccccc2O)cn(-c2ccc(Cl)cc2)c1=O | 0 | -6 | 1 | 2 | 32 | 19
Cc1cc2oc(=O)cc(CN3CCN(Cc4ccccc4)CC3)c2cc1Cl | -4 | -9 | 11 | -1 | 19 | 0
CCC(Sc1nc(-c2ccccc2)c(C#N)c(=O)[nH]1)C(=O)Nc1cc(C)on1 (centres undefined) | -1 | -71* | 0 | 0 | -8 | 1
Cn1c(C=O)c(C#Cc2ccccc2)c2ccccc21 | 8 | -1 | -3 | 1 | 69 | 0
Nc1c(C(=O)c2ccccc2)sc2nsc(SCCN3CCOCC3)c12 | 11 | -6 | 1 | ? | -4 | 89*
Cc1cccc(NC(=O)C(C)OC(=O)CNC(=O)C2CCCCC2)c1 (centres undefined) | nt | 7 | -144* | -1 | -10 | nt
CCC(C(=O)c1ccc(O)cc1)c1ccccc1 (centres undefined) | 0 | -13 | -37 | -1 | 27 | 0
O=C(CN1CCCCCC1)NC(c1ccccc1)c1ccccc1 | -10 | -82* | 17 | 1 | 5 | -1
N#Cc1cnn(-c2cccc(Cl)c2)c1N | -2 | -86* | -4 | 2 | 8 | 0
COc1cc(OC)c2c(-c3ccccc3)cc(=O)oc2c1C(CCN1CCN(c2ccccc2)CC1)c1ccc(N(C)C)cc1 (centres undefined) | 4 | nt | nt | 0 | -15 | 0
CCOc1ccc(OCC)c(S(=O)(=O)n2cnc(C)c2)c1 | 32* | 17 | 12 | 0 | 19 | 0
O=c1c2ccccc2[nH]c(=S)n1CCCN1CCC(Cc2ccccc2)CC1 | 2 | -76* | -14 | 2 | 25 | 0
CN(C)C(=O)CSc1nc2ccccc2n1Cc1ccccc1 | 15 | 18 | 7 | 0 | -7 | -1
Cc1ccc(C(=O)C2(C)C3c4cc(Br)ccc4OC(=O)C32C(=O)c2ccco2)cc1 (centres undefined) | 6 | -114* | -12 | 0 | -8 | 1
O=C(CCc1nc2ccccc2c(=O)[nH]1)Nc1ccc(N2CCCCC2)cc1 | 3 | -9 | 15 | 0 | 17 | 0
COc1cccc(NC(=O)c2cc(=O)c3ccccc3o2)c1 | 2 | 9 | -45 | 1 | 24 | 0
COc1ccc(C(=O)NCC(=O)OCC(=O)N2CCCc3ccccc32)cc1 | 37* | 1 | -10 | 1 | 21 | 0
CCCCCCOc1ccc(/C=C/C(=O)Nc2sc3c(c2C(=O)OC)CCC3)cc1OC | 2 | nt | nt | -1 | 9 | -1
CCOc1ccc(NC(=O)CN(C)C(=O)c2cccnc2Sc2ccc(C)c(C)c2)cc1OCC | 11 | 3 | -8 | 0 | 7 | 0
Cc1ccc(N2CC(=O)N(NC(=O)c3sc4nc(C)cc(C)c4c3N)CC2=O)cc1 | 38* | -3 | -10 | 1 | -13 | 0
CCOc1ccc(C(=O)Nc2cccc(-c3nc4ccccc4[nH]3)c2C)cc1[N+](=O)[O-] | -3 | -78* | -6 | 2 | 4 | -1
SMILES | TRHR PAM | KCNH2 3.1 inh | hERG WT inh | TRPML1 agonist | TRPML1 blocker | TRHR agonist
COc1ccccc1S(=O)(=O)N(C)C[C@@H]1OCc2cnnn2CCCC(=O)N([C@H](C)CO)C[C@@H]1C | nt | -6 | 22 | nt | nt | nt
O=c1oc2ccccc2cc1-c1nc2c(s1)CCCC2 | -3 | -87* | 1 | 0 | -5 | 0
CCc1nnc(SC(CC)C(=O)Nc2ccc(OC)c(Cl)c2)c2cc3occc3n12 (centres undefined) | 0 | nt | nt | 1 | 16 | 0
Cc1ccc(-c2nc3cccc(C)n3c2Nc2ccc(F)cc2)o1 | nt | nt | nt | -1 | nt | nt
COCCCNC(=S)Nc1ccc2c(c1)OCCO2 | -4 | 12 | -88* | 0 | 5 | 1
Cc1csc(NC(=O)CSc2nc3ccccc3c3c2CCCC3)n1 | 36* | 3 | -2 | 0 | -24 | 2
CC(C)(C)n1ncc2c(=O)n(Cc3ccccc3-c3ccccc3)cnc21 | nt | nt | nt | 2 | 7 | nt
OCCN1CCN(CCCN2c3ccccc3Sc3ccc(C(F)(F)F)cc32)CC1 | 15 | -6 | 7 | 0 | -4 | 5
CCCCCCCCCCOC(=O)Cn1c(COc2ccccc2)[n+](C)c2ccccc21 | -1 | 3 | -47 | 0 | 11 | 1
CCn1nc(C(=O)NNS(=O)(=O)c2ccc(C)cc2)c2ccccc2c1=O | nt | -22 | 0 | 0 | -5 | nt
O=[N+]([O-])c1ccc(O/N=[N+](\[O-])N2CCN(c3ncccn3)CC2)c([N+](=O)[O-])c1 | nt | nt | nt | 1 | 12 | nt
CCCCNC(=O)c1nc(C2CCN(S(=O)(=O)c3c(F)cccc3F)CC2)oc1-c1ccccc1 | nt | nt | nt | 0 | nt | nt
C=C1CCN([C@@H](CC(C)C)C(=O)NCCC(C)C)S(=O)(=O)c2ccccc21 | nt | -75* | -2 | ? | -11 | nt
Cc1ccc(O)c(NC(=S)NC(=O)Cc2ccc(Cl)cc2)c1 | -24 | -14 | 13 | 75* | 1 | 19
O=C(CC1S/C(=N\S(=O)(=O)c2ccccc2)N(c2ccccc2)C1=O)Nc1ccc(F)cc1 (centres undefined) | -4 | -80* | -29 | 0 | 6 | 1
O=C(CSc1nnc(-c2ccncc2)o1)Nc1ccc(F)c(F)c1 | 9 | 0 | -3 | 0 | 1 | 0
O=C(NCCSC1CCCCC1)c1ccccc1 | -22 | nt | 29 | 0 | 7 | -1
